Results taken from ChEMBL document CHEMBL3988442, “University of Dundee, Small-Polar-MMV Screening Library” (2021).
Screen size: about 69,000 compounds; about 950 (1.4%) showed an effect of 50% or more. Many of the other results were omitted from the sample, so strong results are more common in it than they were.

tested on: Mycobacterium tuberculosis; test: Cornell M. t heat shock assay; assay type: functional, organism-based; design: dose or concentration left out as unconfirmed; further: in the data most compounds retested in dose-response had high values

| SMILES | Percent Effect [%] |
| --- | --- |
| CN(C)CCN(C)C(=O)Cn1cccc2cc(-c3ccc(F)cc3)nc1-2 | 93.82 |
| OC1CCN(CCNc2ncc3c(n2)CCN3c2ccccc2)CC1 | -5.755 |
| CCc1ncnc2c1CCN(Cc1ccc3c(c1)OCO3)CC2.O=C(O)C(F)(F)F | -11.62 |
| CC(NCCn1cccn1)c1ccccc1F (stereo not drawn) | -16.32 |
| Cc1ccc(C(=O)N2[C@@H]3CC[C@H]2CN(C)C(=O)C3)c(=O)[nH]1 | -6.73 |
| Cc1cc(C(F)(F)F)nc(CCNC(C)Cn2nc(C)cc2C)n1 (stereo not drawn) | 1.181 |
| c1ccc(CCN2CCCC2c2cncc(Nc3nncs3)n2)cc1 (stereo not drawn) | 99.24 |
| Fc1ccccc1-c1nc(CNCCn2cccn2)cs1 | 20.44 |
| Cc1nc(CN2C[C@@H]3CN(C(=O)c4cccn4C)C[C@@H]3C2)cs1.O=C(O)C(F)(F)F | -44.62 |
| CCN1CCC(CNCc2c[nH]nc2C(C)(C)C)C1.Cl (stereo not drawn) | 48.77 |
| O=C(O)C(F)(F)F.O=C(O)C(F)(F)F.c1cnc(N2CCC3(CCN(Cc4ccncc4)CC3)CC2)nc1 | 6.802 |
| Cc1[nH]/c(=N\C(=O)c2csc(NC3CC3)n2)sc1C | 102.4 |
| c1cnn(CC2CN(Cc3nc(-c4ccsc4)no3)CCO2)c1 (stereo not drawn) | -8.346 |
| CCc1cc(=O)n(CC(=O)NCC2CCCO2)c(-c2cccc(F)c2)n1 (stereo not drawn) | 19.5 |
| Cc1nc2ccccc2nc1CN1CCCC1Cn1cccn1 (stereo not drawn) | 61.51 |
| Fc1ccc(CN2CCC3(CC2)CC(c2cccnc2)CO3)cc1.O=C(O)C(F)(F)F.O=C(O)C(F)(F)F (stereo not drawn) | -26.17 |
| CC(=O)N1CCN(Cc2nccs2)CC2(CC(=O)N(C)C2)C1.O=C(O)C(F)(F)F (stereo not drawn) | -21.46 |
| O=C(O)C(F)(F)F.O=S(=O)(C1CC1)N1CCO[C@@H]2CC(COCc3cccnc3)C[C@H]21 (stereo partly drawn) | 22.38 |
| CN(C)CC(=O)N1CCC2(CC1)CN(Cc1cccnc1)C(=O)CO2 | -16.01 |
| CCC(=O)N1CCN(C(=O)CCn2cccn2)CC1 | 10.75 |
| CC(C)N(C)Cc1cnc2n1CCN(C(=O)NC1CCCC1)C2.O=C(O)C(F)(F)F | 7.687 |
| CC(C)[C@H](N)C(=O)N1CCCC(C2=Nc3ccccc3S(=O)(=O)N2)C1.Cl (stereo partly drawn) | 13.38 |
| Cc1cccc(CN2CCc3nnc(CN4CCCC4=O)n3CC2)n1.O=C(O)C(F)(F)F | -34.57 |
| COCCN1CCCC1c1ccnc(-c2ccccc2)n1 (stereo not drawn) | 20.75 |

| SMILES | Percent Effect [%] |
| --- | --- |
| COc1ccsc1C(=O)NCCNc1ccccc1 | -5.187 |
| Cc1cccc2c1OCCCC2NCc1nnc2n1CCCCC2 (stereo not drawn) | -4.885 |
| OC(CN1CCN(CC2CCCCC2)CC1)c1ccccc1 (stereo not drawn) | 50.33 |
| Cc1nccn1-c1cccc(C2CCCN2)n1.Cl (stereo not drawn) | -11.58 |
| CC(C)(C)c1cc(CN2C[C@H]3CC[C@@H]2CN(Cc2cscn2)C3)n[nH]1 | 92.4 |
| Cl.FC(F)(F)c1ccc(-c2cnc(C3CCCN3)cn2)cc1 (stereo not drawn) | -8.787 |
| Fc1cnc(N2CCO[C@H]3[C@H](OCC4CCOCC4)CC[C@@H]32)nc1.O=C(O)C(F)(F)F | 47.96 |
| CCOCCCn1c(NC(=O)c2cnc(C)cn2)nc2ccccc21 | 28.96 |
| Cc1noc(C)c1C(=O)N1Cc2ncn(C)c2C(COCC2CC2)C1.O=C(O)C(F)(F)F (stereo not drawn) | 16.79 |
| Cc1nc(C2CCCN2CCc2ccccn2)no1 (stereo not drawn) | -5.804 |
| CC(C(=O)N1CCCC1)n1nc(-c2cccs2)cc(N)c1=O (stereo not drawn) | -4.273 |
| c1cc(-c2ccc3c(c2)CCC32CCNCC2)ccn1 | -56.04 |
| COc1cccc(N2Cc3nc(=O)n(Cc4cccc(F)c4)n3C2=O)c1 | 19.15 |
| COc1ccc(CN2CCC3(CC2)CCN(CC(=O)N(C)C)C3=O)cc1.O=C(O)C(F)(F)F | 1.282 |
| Cc1ccc(CNCc2c[nH]nc2C(C)(C)C)c(OC2CCOC2)c1 (stereo not drawn) | 18.1 |
| CCOCCCNC(=O)c1cn(C(C)(C)C)c2ncccc12 | 48.73 |
| CCOc1ccccc1CNC(=O)Cn1ccc2c(C)nn(C)c2c1=O | 9.293 |
| O=C(c1cnc(-c2ccccn2)s1)N1CCCC(n2cccn2)C1 (stereo not drawn) | -7.844 |
| CNC(=O)c1cn(C(C)(C)C)c2ncccc12 | 4.278 |
| Cc1ccc(CNC(CN2CCN(C)CC2)c2ccccc2)cc1 (stereo not drawn) | 5.608 |
| Oc1cc(C2CCCCN2Cc2ccsc2)nc(-c2ccncc2)n1 (stereo not drawn) | -9.132 |
| CNC(=O)[C@H]1C[C@@H]2CN(Cc3cccc(C)c3)C[C@H]1O2.O=C(O)C(F)(F)F | 19.67 |
| CCOc1ncccc1NC(=O)c1cccs1 | -26.07 |
| Cl.NCC1CCC(c2c(C(=O)NCCO)sc3ccccc23)CC1 (stereo not drawn) | 85.23 |
